# This is a sample that favours compounds with a hit; in the whole collection about 4.6% have one here.
# D1 potentiator: Potentiators of Human D1 Dopamine Receptor: qHTS. HEK293 TREx D1 cells, calcium flux, dopamine EC20 potentiation. potentiation, % at 10 µM. 360,000 tested, 0.036% active. AID 504651, 2011; in the data active = potentiation above about 30%; also: 0% is about no effect
# Target sequence (P21728 whole entry, looked up): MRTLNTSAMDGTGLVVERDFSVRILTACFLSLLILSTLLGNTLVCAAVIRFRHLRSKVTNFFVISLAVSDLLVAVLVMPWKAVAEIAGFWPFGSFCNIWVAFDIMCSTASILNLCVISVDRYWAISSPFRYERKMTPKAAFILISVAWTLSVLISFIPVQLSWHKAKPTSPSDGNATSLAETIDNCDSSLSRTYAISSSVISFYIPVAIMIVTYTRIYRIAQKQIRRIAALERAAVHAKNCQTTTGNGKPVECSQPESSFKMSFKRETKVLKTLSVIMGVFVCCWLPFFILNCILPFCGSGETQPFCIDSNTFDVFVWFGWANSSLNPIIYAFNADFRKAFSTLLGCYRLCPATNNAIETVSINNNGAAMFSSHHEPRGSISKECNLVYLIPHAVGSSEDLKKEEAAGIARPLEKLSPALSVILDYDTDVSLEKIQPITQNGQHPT
# TRHR agonist: qHTS for Small Molecule Agonists and Allosteric Enhancers of Human TRH Receptor: Primary Screen for Agonists | Thyrotropin-releasing hormone receptor (Homo sapiens), P34981 | TRHR cells, calcium flux fluo-8, FDSS agonist mode | activation, % at 2 µM | 360,000 tested, 0.18% active; also: 0% is about no effect
#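 Agonist-mode FDSS calcium read (Ex 480/Em 530, 1 s cycles) in 1536-well TRHR cells with fluo-8 dye, after 10-cycle baseline and 23 nL compound addition; TRH at EC20 (10 nM final) added afterwards for the enhancer phase.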
# TRHR enhancer: qHTS for Small Molecule Agonists and Allosteric Enhancers of Human TRH Receptor: Primary Screen for Enhancers | 360,000 tested, 0.66% active | enhancement, % at 2 µM | TRHR cells, fluo-8 calcium fluorescence, EC20 TRH enhancement | Thyrotropin-releasing hormone receptor (Homo sapiens), P34981; in the data active = enhancement above about 30%; also: 0% is about no effect
#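 Enhancer read-out: after compound pinning and an initial kinetic agonist-mode read, an EC20 of TRH (10 nM final) was injected and fluo-8 calcium signal (Ex 480/Em 530) followed at 1 s/cycle for 100 cycles in TRHR-expressing cells.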
# D1 antag: Antagonist of Human D 1 Dopamine Receptor: qHTS; D(1A) dopamine receptor (Homo sapiens), P21728; HEK293 TREx D1 cells, calcium flux, dopamine EC80; active compounds read low; activity change, negative = inhibition, % at 10 µM; 360,000 tested, 3.2% active; AID 504652, 2011; in the data active = activity change below about -30%; also: % is scaled to controls: 0 for no effect and ±100 for the full control effect
#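 Calcium flux readout: force-coupled, inducible Hek293 Trex D1 line, cells induced overnight at 30 C with tetracycline, dye-loaded 30–90 min at RT. Antagonism scored against EC80 dopamine challenge given 180 s after compound.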
# D1 agonist: Allosteric Agonists of the Human D1 Dopamine Receptor: qHTS. D(1A) dopamine receptor (Homo sapiens), P21728. HEK293 T-REx D1 cells, calcium flux, agonist mode. activation, % at 2 µM. 360,000 tested, 1% active. AID 504660, 2011; also: 0% is about no effect
#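 Inducible HEK293 T-REx D1 cells, force-coupled to calcium signalling, were plated at 4000 cells/well with tetracycline and held overnight at 30 C. After no-wash calcium dye loading, compound-evoked calcium rise over 180 s flagged agonists.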
# Active calls of the source: *; . = no result given. Rule as the data show it, unless noted: active = activation above about 30%; inactive = the rest.
SMILES,D1 potentiator,TRHR agonist,TRHR enhancer,D1 antag,D1 agonist
O=C(COc1ccccc1)Nc1ccc(Cl)c(-c2nc3ncccc3o2)c1,-12,0,3,-44*,0
CCc1c(C#N)sc(C(N)=O)c1CC,1,0,4,-58*,0
O=C(NCc1ccc(Cl)cc1)c1cccc(S(=O)(=O)N2CCCC2)c1,-1,-1,4,-40*,0
CCc1cccc(OCCCn2ccnc2)c1,-2,0,0,-32*,6
COc1cccc(CNC(=O)Cc2csc3ccccc23)c1OC,-3,-1,2,-5,1
Cc1ccc(C)c(CNC(=O)CN2C(=O)CSc3ccc(S(=O)(=O)N(C)C)cc32)c1,-2,0,-2,-14,2
COc1ccc2c(c1)c1c(c(=O)n(-c3ccc(F)c(Cl)c3)c(=O)n1Cc1ccccc1C)n2C,0,1,-1,7,0
NC(=O)NC(c1ccccc1)c1ccccc1,35*,1,-5,.,185*
CCNC(=O)COC(=O)c1cc(C)nc2ccccc12,16,0,2,-19,2
CCCC(C)NC(=O)c1cccc(Oc2ccccc2)c1 (stereo unspecified),-5,-2,6,6,33*
Cc1[nH]c2ccccc2c1C(=O)C(=O)N(C)C1CCCCC1,-4,-1,1,-53*,5
COCCNC(=O)c1ccc(CSc2nc3ccccc3s2)cc1,-8,-1,-1,-34*,12
Cc1ccc(/C=C2\SC(N3CCCC3)=NC2=O)cc1,-1,-1,18,15,-1
CN(C)c1ccc(S(=O)(=O)N2CCCCC2)cc1NC(=O)CN1C(=O)NC(C)(c2ccccc2)C1=O (stereo unspecified),0,0,6,3,3
C(#Cc1ccccc1)C[N+]1(CC#Cc2cccc3ccccc23)CCCC1,-6,0,3,-25,1
O=C(O)CC(c1cccc(C(F)(F)F)c1)N1CCS(=O)(=O)CC1 (stereo unspecified),-4,-1,-5,-35*,-1
COc1cc(C2C(C(C)=O)=C(O)C(=O)N2Cc2ccccc2)ccc1O (stereo unspecified),-5,0,6,-32*,2
CCCSC1=N/C(=C/c2ccsc2)C(=O)N1c1ccccc1,-13,1,-1,-38*,13
O=C(NCCCN1CCCCCC1)c1ccc2c(c1)sc1nc(-c3ccccc3)cn12,4,0,14,-12,2
O=C(Nc1nnc(SCC(=O)N2CCOCC2)s1)C1CC(=O)N(c2ccc(F)cc2)C1 (stereo unspecified),-4,1,1,-47*,0
COc1ccc(NC(=O)c2cccc(N3C(=O)C4C5C=CC(C6CC56)C4C3=O)c2)c(OC)c1 (stereo unspecified),3,0,8,-39*,4
COCCN(C(=S)Nc1ccccc1C)C(C)c1cccnc1 (stereo unspecified),0,-2,15,-5,2
Cc1ccccc1Nc1nc(N)nc(COC(=O)c2ccc(O)cc2)n1,-10,2,5,-43*,17
COc1ccc2oc(=O)c(C(=O)NCCc3c(C)[nH]c4c(C)cccc34)cc2c1,-1,0,51*,6,-1
O=C(CCCn1c(=O)c2ccccc2n(Cc2ccc(F)cc2Cl)c1=O)NCCc1ccc(Cl)cc1,0,0,-1,1,-2
Cn1nnnc1SCCCNCc1ccc(-c2ccc(Br)cc2)o1,0,1,2,-21,41*
COC(=O)c1sc(NC(=O)C2CCCO2)c(C(=O)OC)c1C (stereo unspecified),-2,-1,32*,-5,0
